Screening data from PubChem BioAssay.
ALDH1A1 inh: ALDH1A1 (human) enzyme inhibition; Purified ALDH1A1, NADH fluorescence, propionaldehyde substrate; 7.3% of 220,000 active; Potency, µM (top dose mostly 75.3 µM), for the others: at the highest dose activity, negative = inhibition, actives largely listed as inhibitors; AID 1030; active = well fitted inhibition curve with a large enough effect, not every such curve was filed as active; inconclusive = small, poorly fitted or top-dose-only effect, or another doubt; inactive = no such curve, though single readings can be large or run the other way;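 also: plate controls were no enzyme wells and a reference inhibitor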
RORgamma inh: blocks mouse ROR gamma transcriptional activity; AID 2551; Potency, µM (highest dose often 53.6 µM), inactives show at the top dose activity change, negative = inhibition, actives largely listed as inhibitors; P51450; 5.4% of 310,000 active; Drosophila S2 Gal4-RORgamma UAS-luciferase reporter, 20 h; also: nearly all actives have a fitted effect of over 60% in size
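Schneider cells (Drosophila), stable Gal4 DBD–ROR gamma + UAS-luc; 1 hr cmpd preincubation; Cu2+ induction 700 uM final; 20 hr ambient; luminescence.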
PLK1 PBD block: blocks phosphopeptide binding to human PLK1 polo-box domain | Potency, µM, for inactives: max response, negative = inhibition, usual class: inhibitors | P53350 | Plk1 PBD binding of FITC phosphopeptide, fluorescence polarization | 2.8% of 360,000 active; also: series mostly up to about 57 µM; nearly all actives have a fitted effect of over 65% in size
Target sequence (P53350 whole entry, looked up, the tested form may be a part): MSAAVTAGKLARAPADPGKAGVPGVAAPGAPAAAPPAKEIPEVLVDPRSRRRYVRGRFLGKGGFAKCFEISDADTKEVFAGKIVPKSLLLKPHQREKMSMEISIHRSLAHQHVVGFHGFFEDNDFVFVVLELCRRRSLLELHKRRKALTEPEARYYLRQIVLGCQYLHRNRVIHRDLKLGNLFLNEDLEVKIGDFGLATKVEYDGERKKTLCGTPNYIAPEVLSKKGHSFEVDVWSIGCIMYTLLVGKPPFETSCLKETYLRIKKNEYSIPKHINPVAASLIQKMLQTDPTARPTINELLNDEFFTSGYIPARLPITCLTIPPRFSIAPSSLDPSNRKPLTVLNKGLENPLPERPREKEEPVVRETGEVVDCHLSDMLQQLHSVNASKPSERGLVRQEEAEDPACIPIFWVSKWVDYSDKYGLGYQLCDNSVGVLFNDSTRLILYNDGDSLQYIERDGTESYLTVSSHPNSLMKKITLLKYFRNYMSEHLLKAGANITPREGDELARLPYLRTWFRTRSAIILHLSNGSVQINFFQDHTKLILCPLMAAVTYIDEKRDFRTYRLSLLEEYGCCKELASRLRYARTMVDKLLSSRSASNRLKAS
VP16 counter: inhibits Gal4-VP16 luciferase reporter, ROR gamma counter-screen; Drosophila S2 Gal4-VP16 UAS-luciferase, luminescence, 20 h; Potency, µM (series often up to 53.6 µM), for inactives: at the highest dose activity, negative = inhibition, most hits filed as inhibitors; 3.5% of 310,000 active;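 also: Gal4-VP16 expression switched on by copper sulfate through the metallothionein promoter; nearly all actives have a fitted effect of over 50% in size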
Sfp inh: inhibitors of Bacillus subtilis Sfp phosphopantetheinyl transferase; Q9F4F7; Biochemical Sfp PPTase activity, qHTS; Potency, µM, without a hit: largest response in the series, negative = inhibition, hits mostly inhibitors; 3.5% of 310,000 active; AID 1490;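 also: the enzyme is Sfp with the accession as filed and its product quenches rhodamine fluorescence; 0% = enzyme reaction without inhibitor and -100% = no enzyme wells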
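After 15 min at room temperature with compound, 15 nM Sfp received 5 uM rhodamine-CoA plus 12.5 uM BHQ-2-ybbR (50 mM Hepes pH 7.6, 10 mM MgCl2). Rate came from the fluorescence difference over 30 min, ex 525/em 598 nm.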
* hit, by the source's call; ? = inconclusive; . = no result given; [ ] = remark or other dose. The list is not random: actives were taken first. Their share in the collection is about 12%. Unless noted, calls follow the shape of the dose curve; as a rule, active = well fitted curve in the direction sought with a large enough effect; inconclusive = small, poorly fitted or top-dose-only effect, or another doubt; inactive = no such curve, though single readings can be large; an effect the other way counts as inactive or inconclusive. Unless noted, % is scaled to controls: 0 for no effect and ±100 for the full control effect; potency is read from the fitted curve at half-maximal effect.

SMILES	ALDH1A1 inh	RORgamma inh	PLK1 PBD block	VP16 counter	Sfp inh
CC(C)CN=Cc1c(O)c([N+](=O)[O-])cc2oc3c(c12)CCCC3	28.2µM*	-22.2%	-14.7%	-23.1%	-15.5%
CCNC(=O)n1nccc1C(C)Oc1cccc(C(F)(F)F)c1 (stereo not drawn)	-0.3%	17.0%	1.8%	-11.1%	18.1%
COC(=O)CC1C(=O)NCCN1C(=S)Nc1ccccc1 (stereo not drawn)	-7.6%	-12.0%	-6.0%	-6.3%	-26.6%
Cc1ccc(OCC(=O)OCC(=O)NC2CCS(=O)(=O)C2)cc1C (stereo not drawn)	.	.	5.7%	.	.
COc1cc(/C=C/C(=O)c2ccccc2O)cc(OC)c1OC	?	2µM*	?	?	-13.5%
CC(=O)N1CCC2(CCCN(c3ccc(-c4ccccc4)cc3)C2)CC1	?	?	.	-24.5%	?
S=c1[nH]nc(-c2ccccc2Cl)n1/N=C/C=C/c1ccco1	.	?	?	-16.3%	56.2µM*
CCCCNC(=O)c1nc(-c2ccccc2)oc1-c1ccc(Cl)cc1	.	.	1.2%	.	.
COc1cccc(C2(O)C(=O)Nc3ccccc32)c1 (stereo not drawn)	.	-0.8%	-8.5%	-0.4%	-5.4%
CCc1nc2ccc(C(=O)N(CC)CCN(C)C)cn2c1N(C)C(=O)c1cccc(OC)c1	.	.	1.5%	.	.
COc1ccc(/C=N/NC(N)=S)cc1OC(=O)c1cccc2ccccc12	?	2.51µM*	4.3%	5.01µM*	9.9%
CC(=O)OC1C[C@]2(C)[C@@H](CC(O)C3[C@]4(C)CCC(O)C(C)[C@@H]4CC[C@]32C)/C1=C(/CCC=C(C)C)C(=O)O (stereo partly drawn)	2.4%	14.3%	.	-5.9%	14.8%
O=C(CCc1nc2ccccc2c(=O)[nH]1)NCc1ccco1	3.4%	2.0%	-1.6%	12.0%	8.1%
COc1ccc(C(=O)/C=C/c2cc(OC)c(O)c(OC)c2)c(F)c1	?	?	2.1%	?	79.4µM*
O=C(NC(=S)NCc1cccnc1)c1ccc([N+](=O)[O-])cc1	-5.0%	8.91µM*	-8.8%	?	-29.0%
CCN(CC)CCCn1c(=S)[nH]c2cc(OC)c(OC)cc2c1=O	17.3%	4.8%	-15.6%	-3.0%	3.3%
COc1ccc(N2C(=O)[C@@H]3[C@H](C2=O)[C@H]2c4ccccc4C=CN2[C@@H]3C(C)=O)cc1	31.6µM*	13.3%	?	-3.7%	-16.2%
N#CC(=C(O)CN1CCN(c2ccccc2F)CC1)c1nc(-c2ccc(Cl)cc2)cs1	.	.	-14.6%	.	.
Cc1ccc(C)c(NCc2n[nH]c(=S)n2-c2ccccc2)c1	9.0%	-19.7%	0.0%	-4.9%	22.2%
COc1ccc(C(=O)N/N=C/c2cc3ccccc3[nH]c2=S)cc1	1.41µM*	8.91µM*	15µM*	8.91µM*	-8.4%
CCCCN1C[C@H](CSC)[C@@H](CC(=O)Nc2ccc(OC)cc2)C1=O	.	.	-12.3%	.	.
CC1CCc2c(nc3sc4c(c3c2N)CCCC4)C1 (stereo not drawn)	-5.3%	12.6µM*	-0.9%	?	0.1%
O=C(N[C@H]1CC[C@H](CCNC(=O)C2CC2)O[C@@H]1CO)c1ccccn1	.	.	-3.5%	.	.
Cc1ccc(-n2cc3c(=O)n(C)c(=O)n(C)c3c2)cc1C	14.1µM*	-2.5%	-1.4%	2.5%	-21.4%
COc1ccc(Nc2c3c(nc4c(-c5ccccc5)c(C)nn24)CCC3)cc1	?	3.16µM*	-3.8%	3.55µM*	-7.0%
SMILES	ALDH1A1 inh	RORgamma inh	PLK1 PBD block	VP16 counter	Sfp inh
CCCc1[nH]n(-c2nc3ccccc3s2)c(=O)c1C=NCC(C)C	12.6µM*	?	-3.5%	-8.9%	-3.8%
CCCN=C(C)c1c(-c2ccccc2)[nH]n(-c2nc3ccccc3s2)c1=O	0.5%	2.51µM*	-10.9%	-24.5%	4.4%
S=C(Nc1ccc2nc(-c3ccccn3)c(-c3ccccn3)nc2c1)N1CCCCC1	?	1.8%	?	-7.5%	-0.4%
O=C(Cn1cccc1C(=O)c1ccccc1)NCCc1ccc(Cl)cc1	.	-24.0%	23.8µM*	-1.4%	8.5%
COCCNC(=O)C1CCCN(C(=O)c2cc(C)n(C(C)(C)C)n2)CC1 (stereo not drawn)	.	.	-0.3%	.	.
Cc1cc(F)ccc1NCC(=O)Nc1ccccc1Br	28.2µM*	?	0.5%	-4.7%	?
COc1ccc(-n2cnc3cc(NCc4cccs4)ccc32)cc1	?	14.1µM*	26.7µM*	7.2%	-4.3%
COCCCNC(=O)C(C)N1c2cccc3cccc(c23)S1(=O)=O (stereo not drawn)	.	?	10.6µM*	-5.5%	9.3%
O=c1c2ccc(Cl)cc2[nH]c(=S)n1Cc1cccnc1	11.3%	5.01µM*	-4.9%	?	-9.0%
CN1CCN(CC(O)Cn2c3ccccc3c3ccccc32)CC1 (stereo not drawn)	.	0.7%	-11.3%	2.0%	50.1µM*
C/C(=N\NC(N)=S)c1ccc(-n2ccnc2)cc1	.	?	-10.2%	-8.5%	79.4µM*
Cc1cc(C)cc(Nc2c3c(nc4ncnn24)CCC3)c1	2.8%	?	-8.1%	12.6µM*	-1.3%
O=C(Nc1ccccc1)Nc1cc(OCC(F)(F)F)cc(OCC(F)(F)F)c1	3.8%	?	-1.7%	15.8µM*	7.0%
CCOc1cc(NC(=S)NCC2CCCO2)c(OCC)cc1NC(=O)c1ccc(OC)cc1 (stereo not drawn)	0.5%	11.2µM*	3.6%	10µM*	-30.0%
CCN(CC)S(=O)(=O)c1ccc(S(=O)(=O)N2CCC(C(=O)NC3CCN(Cc4ccccc4)CC3)CC2)cc1	.	20.4%	-8.2%	3.4%	-4.2%
Cc1ccc(C2C(C(=O)c3cc4ccccc4o3)=C(O)C(=O)N2CCN2CCOCC2)o1 (stereo not drawn)	14.1µM*	?	-24.2%	?	50.1µM*
CC(=O)N1CCN(c2ccc(NCc3cccc4ccccc34)cc2)CC1	.	81.5%	23.8µM*	7.6%	-22.1%
COc1ccc2c(c1)CC/C(=C\Nc1ccc3c(c1)OCO3)C2=O	2µM*	?	-17.8%	2.7%	22.4µM*
N=C1/C(=C\c2ccc(OC(=O)c3ccco3)cc2)C(=O)N=C2SC(N3CCCCC3)=NN12	.	?	?	-16.1%	4.2%
COc1cccc(CNC(=S)Nc2cccc(Cl)c2C)c1	.	5.01µM*	8.5%	3.55µM*	14.6%
COC(=O)Cc1c(C)[nH]n(-c2cc(Cl)cc(Cl)c2)c1=O	7.08µM*	18.7%	?	1.2%	0.3%
COc1ccc(N=C2NC(=O)S/C2=C\c2ccc(N(C)C)cc2)cc1	-7.9%	0.4%	?	-11.1%	-6.9%
Cc1cc(C)cc(C(=O)N(C)[C@H](Cc2ccc(-c3ccccc3)cc2)C(=O)N[C@@H](Cc2c[nH]c3ccccc23)C(=O)O)c1	-0.4%	1.1%	.	-4.9%	4.9%
O=S(=O)(NC(=S)NC1CCCCC1)c1ccc(Cl)cc1	25.1µM*	2.24µM*	?	5.62µM*	-16.2%
CCCCn1c(C(C)NC(=O)COC)nc2ccccc21 (stereo not drawn)	-0.8%	-3.5%	-7.8%	-0.3%	14.5%
C/C(=N\NC(=O)CSCc1ccc([N+](=O)[O-])cc1)c1ccccc1O	-6.6%	0.316µM*	-9.9%	2µM*	5.3%
